A selection: hits, their analogues and other compounds. The true share with any hit is near 7.6%.
ELG1 repair inh – qHTS screen for small molecules that inhibit ELG1-dependent DNA repair in human embryonic kidney (HEK293T) cells expressing luciferase-tagged ELG1; Potency, µM (top dose mostly 46.1 µM), inactives show at the highest dose activity change, negative = inhibition, usual class: inhibitors; hit rate 2.3% among 330,000; HEK293T ELG1-luciferase reporter, luminescence, 16 h; DNA damage induced by 5-fluorouridine; also: potency is read from the fitted curve at half-maximal effect; % is scaled to controls: 0 for no effect and ±100 for the full control effect; nearly all actives have a fitted effect of over 55% in size
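Quantitative HTS, concentration-response format. 2,000 cells/well co-treated with 5-fluorouridine and compound, 16 hr in 5% CO2 at 37 °C; ONE-Glo luminescence read after 30 min.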
p53 reactivation – qHTS assay for re-activators of p53 using a Luc reporter; hit rate 0.063% among 320,000; Potency, µM (highest dose often 92.2 µM), for inactives: top-dose activity change, positive = activation, most hits filed as activators; H1299 p53-A138V BP100-luciferase reporter, luminescence, 24 h; also: potency is read from the fitted curve at half-maximal effect; % of control where 0% means no effect; nearly all actives have a fitted effect of over 45% in size
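H1299 (p53-null), stable ts p53-A138V + BP100-Luc; 1000 cells/well, Opti-MEM/10% FBS; cpd 4 pt, 1:5; 24 h, 37 deg C, 5% CO2; detection reagent 10 min RT; luminescence.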
Giardia killer – Small Molecules that selectively kill Giardia lamblia: qHTS. Giardia lamblia trophozoite viability. hit rate 0.15% among 340,000. activity change, % at 7.66 µM, hits read low; in the data active = activity change below about -80%; inconclusive = between about -30% and that limit;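 also: parasites exposed to compound for two days anaerobically before the ATP read; % is scaled to controls: 0 for no effect and ±100 for the full control effect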
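Giardia trophozoites, 100 cells per well, were exposed to compounds for 48 hrs at 37 deg C under anaerobic conditions; viability was then read as ATP content by bioluminescence after 15-30 min at room temperature.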
RORgamma inh – qHTS for inhibitors of ROR gamma transcriptional activity. Nuclear receptor ROR-gamma (Mus musculus), P51450. Drosophila S2 Gal4-RORgamma UAS-luciferase reporter, 20 h. Potency, µM (highest dose often 53.6 µM), for inactives: at the top dose activity change, negative = inhibition, actives largely listed as inhibitors. hit rate 5.4% among 310,000. AID 2551, 2010; also: potency is read from the fitted curve at half-maximal effect; % is scaled to controls: 0 for no effect and ±100 for the full control effect; nearly all actives have a fitted effect of over 60% in size
Target sequence (P51450 whole entry, looked up, the tested form may be a part): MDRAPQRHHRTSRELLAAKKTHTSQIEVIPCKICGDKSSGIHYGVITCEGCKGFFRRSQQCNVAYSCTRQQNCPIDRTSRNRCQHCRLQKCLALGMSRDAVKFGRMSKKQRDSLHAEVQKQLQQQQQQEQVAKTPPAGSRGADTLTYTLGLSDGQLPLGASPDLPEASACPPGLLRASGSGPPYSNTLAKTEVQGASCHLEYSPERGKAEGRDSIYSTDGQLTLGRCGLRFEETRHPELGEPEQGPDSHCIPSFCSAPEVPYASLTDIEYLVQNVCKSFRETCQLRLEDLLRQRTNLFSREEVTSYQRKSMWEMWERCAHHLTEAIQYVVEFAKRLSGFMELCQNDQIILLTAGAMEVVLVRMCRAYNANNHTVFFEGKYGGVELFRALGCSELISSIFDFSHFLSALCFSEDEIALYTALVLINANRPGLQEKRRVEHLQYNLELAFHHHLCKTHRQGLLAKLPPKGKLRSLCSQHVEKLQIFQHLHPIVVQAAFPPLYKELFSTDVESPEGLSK
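Drosophila S2 cells stably expressing Gal4-DBD/mouse RORγ fusion under metallothionein promoter plus UAS-luciferase; compound 1 h, then 700 uM CuSO4 induction for 20 h at ambient temperature; inhibition read as reduced luminescence.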
Gal4-VP16 FLuc – VP16 counterscreen qHTS for inhibitors of ROR gamma transcriptional activity | Drosophila S2 Gal4-VP16 UAS-luciferase, luminescence, 20 h | Potency, µM (top dose mostly 53.6 µM), for inactives: top-dose activity, negative = inhibition, usual class: inhibitors | hit rate 3.5% among 310,000 | AID 2546, 2010;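 also: Gal4-VP16 expression switched on by copper sulfate through the metallothionein promoter; potency is read from the fitted curve at half-maximal effect; % is scaled to controls: 0 for no effect and ±100 for the full control effect; nearly all actives have a fitted effect of over 50% in size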
BRCA1 expr act – qHTS Assay to Identify Small Molecule Activators of BRCA1 Expression. MCF7-BRCA1-FFLuc reporter, luminescence, 48 h; response scale: scaled: vehicle 0%, 10 µM genistein 100%. Potency, µM (doses to about 46.1 µM), inactives show at the top dose activation, usual class: activators. hit rate 1.1% among 380,000. AID 624202, 2012; also: potency is read from the fitted curve at half-maximal effect; nearly all actives have a fitted effect of over 80% in size
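48 h compound treatment of MCF7-BRCA1-FFLuc cells (phenol-red free MEM, 37 °C), then 15 min with luciferase substrate and luminescence imaging.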
* marks the source's active call; other numbers are inactive results; ? = inconclusive; . = not tested or not shown; [ ] = another dose, or the depositor's remark. Unless noted, calls follow the shape of the dose curve; as a rule, active = well fitted curve in the direction sought with a large enough effect; inconclusive = small, poorly fitted or top-dose-only effect, or another doubt; inactive = no such curve, though single readings can be large; an effect the other way counts as inactive or inconclusive.

SMILES	ELG1 repair inh	p53 reactivation	Giardia killer	RORgamma inh	Gal4-VP16 FLuc	BRCA1 expr act
COc1ccc2[nH]c3c(N4CCc5ccccc5C4)ncnc3c2c1	?	0.4%	12.9	?	12.6µM*	-79.1%
O=C(CSC1CCCCC1)Nc1nccs1	?	20.3%	-10.9	-26.6%	7.8%	-11.3%
COc1cccc(NC(=O)C2(C)CCN2Cc2ccc(-c3ccccc3)o2)c1 (stereo not given)	.	.	.	.	.	-15.1%
COc1cccc(/C=C/c2ccc3cccc(O)c3n2)c1	?	?	-4.1	3.55µM*	11.2µM*	-26.8%
O=C(N/N=C/c1cccs1)c1ccccn1	?	?	11.8	14.1µM*	?	80.3%
C=C(C)CNC(=S)N/N=C/c1ccc(NC(C)=O)cc1	-5.0%	-0.9%	17.0	?	2.7%	-0.3%
O=C(C#Cc1cccc([N+](=O)[O-])c1)c1ccccc1	?	-16.2%	.	2.82µM*	3.16µM*	.
CCc1ccc(NC(=S)N2CCN(S(=O)(=O)c3ccccc3)CC2)cc1	0.4%	-7.5%	8.1	17.8µM*	?	-0.1%
O=C(Nc1cccc(S(=O)(=O)Nc2ccccc2Cl)c1)c1ccc(Cl)nc1	?	-2.2%	7.5	?	6.31µM*	-46.1%
COC(=O)c1ccc(CSc2ncnc3sc(C)c(C)c23)o1	4.3%	6.2%	-14.1	17.8µM*	?	-19.9%
CC(C)(C)NC(=S)NNC(=O)c1cccc(Br)c1	2.4%	20.4%	-16.1	4.47µM*	?	?
CCN(CCCCO)c1nc(C)nc2c1c(C)c(C)n2-c1c(C)cc(C)cc1C	.	.	.	11.2µM*	?	.
CSc1cccc(NC(=S)N(CCC(C)C)C2CCN(C(C)=O)CC2)c1	-19.0%	4.6%	-7.0	?	7.7%	-33.1%
Cc1ccc(-c2nn(-c3ccccc3)cc2C=C2C(=O)CC(C)(C)CC2=O)cc1	5.1%	-3.4%	-6.1	10.5%	-7.3%	6.31µM*
CCCc1cc(C(=O)N/N=C/c2ccc(CC)s2)c2ccccc2n1	?	0.7%	6.9	2.82µM*	6.31µM*	-44.7%
CC1=[N+](C)c2ccc3ccccc3c2C1(C)C	6.9%	14.8%	-5.3	?	2.51µM*	-14.3%
O=C(O)c1ccc(CNc2ccccc2C(=O)O)cc1	18.0%	-1.5%	-2.3	-21.9%	-12.2%	10.0%
C[C@H](CO)N1C[C@H](C)[C@@H](CN(C)S(=O)(=O)c2cccs2)Oc2ccc(NC(=O)c3ccncc3)cc2C1=O	8.1%	2.8%	-0.1	.	.	-8.3%
COc1ccc(-n2ncc3c(=O)n(CC(=O)NC(C)C)cnc32)cc1	-9.3%	.	5.8	31.3%	-6.6%	-11.9%
O=[N+]([O-])c1ccc(N2CCN(S(=O)(=O)c3ccccc3)CC2)cc1NCCN1CCOCC1	25.9µM*	8.1%	13.2	?	-8.0%	-58.0%
O=C(CSCc1c(F)cccc1Cl)NCCc1ccccc1	9.4%	.	-3.6	6.9%	27.9%	77.1%
O=C(CSc1nncs1)Nc1ccc(S(=O)(=O)N2CCCC2)cc1	-18.2%	5.6%	-9.3	1.6%	-6.9%	1.0%
CCN(CC)c1ccc(/C=C2/SC(=O)N(C(C)C)C2=O)o1	?	-18.5%	-11.7	5.01µM*	2.82µM*	-84.1%
CC1(C)NC(C)(C)/C(=C\c2cccs2)C(=O)C1=O	?	2.8%	-10.3	-27.5%	28.7%	3.2%
